CendR NRP1 mod – alters CendR peptide binding to human NRP-1. 360,000 compounds, 0.85% hits. FAM-RPARPAR peptide binding to NRP-1, fluorescence polarization. inhibition, % at 25 µM;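 active = inhibition or corrected inhibition above about 18%, plus a signal ratio from 0.5 to 1.5, limit read from the data, passing the limit was not always enough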
PKA-R1A activ – activators of PKA-R1A complex | P00514+P68181 | PKA-R1A dissociation, Cy5-IP20 fluorescence polarization; scaled: DMSO 0%, 113 µM cGMP 100% | activation, % at 11.4 µM | 340,000 compounds, 0.083% hits;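 active = percent activation above the mean of all tested compounds plus 3 SD, cut at about 19% in these data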;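 note: higher means more PKAc released from R1A so a rise in polarization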
VLA-4 inh – inhibition in a human VLA-4 binding assay; inhibition, % (about 7 µM as worked out from the volumes in the protocol); P13612; VLA-4 expressing cells, ligand binding flow cytometry; 330,000 compounds, 0.2% hits; in the data active = inhibition above about 50%
ATG4B inhibitor – ATG4B (human) cysteine protease inhibition; Q9Y4P1; ATG4B cleavage of LC3-PLA2, NBD-HPC fluorescence, 1 h; inhibition, % at 8.33 µM; 340,000 compounds, 0.51% hits; AID 504462; in the data active = inhibition above about 40%
Target sequence (Q9Y4P1 whole entry, looked up): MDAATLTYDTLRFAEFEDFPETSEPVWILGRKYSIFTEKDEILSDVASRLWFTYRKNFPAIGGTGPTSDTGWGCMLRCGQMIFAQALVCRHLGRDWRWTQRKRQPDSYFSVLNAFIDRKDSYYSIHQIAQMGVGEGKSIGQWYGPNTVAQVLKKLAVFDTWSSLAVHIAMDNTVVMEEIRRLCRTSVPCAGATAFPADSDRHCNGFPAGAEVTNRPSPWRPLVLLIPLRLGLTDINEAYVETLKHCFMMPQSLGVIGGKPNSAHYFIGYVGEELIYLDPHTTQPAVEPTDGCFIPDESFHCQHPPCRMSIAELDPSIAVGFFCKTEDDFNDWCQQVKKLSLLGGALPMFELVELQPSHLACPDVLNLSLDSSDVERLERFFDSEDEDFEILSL
PKA-R2B activ – PKA-R2B complex activation; P22694+P31323; 340,000 compounds, 0.079% hits; activation, % at 11.4 µM; PKA-R2B holoenzyme dissociation, Cy5-IP20 fluorescence polarization; R2B truncated from residue 108, S112A mutant; 0% DMSO only, 100% 113 µM cGMP;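 active = activation above a cutoff set at the mean over all compounds plus 3 SD, cut at about 18% in these data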;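 note: higher means more holoenzyme dissociation and a rise in polarization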
Starred values were filed as active, the others as inactive. Sampled rows, rich in hits. Any-hit rate of the full collection: about 1.6%.

`COc1ccc(S(=O)(=O)Nc2ccccc2C(=O)NC2CC2)cc1NC(C)=O` gave CendR NRP1 mod 28*, PKA-R1A activ -7, VLA-4 inh 6, ATG4B inhibitor -7 and PKA-R2B activ 0.
CCC1(O)C(=O)OCc2c1cc1n(c2=O)Cc2cc3cc(O)ccc3nc2-1 (stereo not drawn) was read as CendR NRP1 mod 45*, PKA-R1A activ -5, ATG4B inhibitor -33 and PKA-R2B activ -1.
`Cc1ccc(NC(=O)C(C)N2C(=O)C3C4CC(C(Br)C4Br)C3C2=O)cc1` (stereo not drawn) gave CendR NRP1 mod 32*, PKA-R1A activ 5, VLA-4 inh 8, ATG4B inhibitor -8 and PKA-R2B activ 0.
Cc1cc(NC(=O)CCC(=O)N(Cc2ccco2)C2(C(=O)NC3CCCCC3)CCN(C)CC2)no1 was read as CendR NRP1 mod 4, PKA-R1A activ -8, VLA-4 inh 3, ATG4B inhibitor -8 and PKA-R2B activ -5.
For COC(=O)[C@@H]1C[C@@]2(O)[C@H](O)[C@H](O)[C@H](O)C[C@H]2N1Cc1ccc(C(F)(F)F)cc1 the results were CendR NRP1 mod 27*, PKA-R1A activ -3, VLA-4 inh -6, ATG4B inhibitor 2 and PKA-R2B activ -16.
For Nc1c(-c2ccc(C(F)(F)F)cc2)nc2ncccn12 the results were CendR NRP1 mod -1.
For COc1cc2cc(Oc3ccc4ccc(=O)oc4c3)c(=O)oc2cc1OC(=O)/C=C/c1ccccc1 the results were CendR NRP1 mod 27*, PKA-R1A activ -4, VLA-4 inh -9, ATG4B inhibitor 0 and PKA-R2B activ -5.
C[C@@H]1CN[C@H](CCO)/C1=C\c1ccccc1 was read as CendR NRP1 mod 3, PKA-R1A activ -3, ATG4B inhibitor 0 and PKA-R2B activ -7.
`CCOC(=O)[C@]12CCCC=C1N(Cc1ccccc1)C(=O)[C@H](CC(=O)NCCCN1CCCC1=O)C2` gave CendR NRP1 mod 1.
Screening CN(C)CCCOC(=O)c1cc2ccccc2o1 returned CendR NRP1 mod 24*, PKA-R1A activ 1, VLA-4 inh 16, ATG4B inhibitor -7 and PKA-R2B activ -7.
CC(C)c1ccccc1NC(=O)c1cnccn1 was read as CendR NRP1 mod 59*, PKA-R1A activ 5, VLA-4 inh -6, ATG4B inhibitor -2 and PKA-R2B activ -1.
`NC(=O)C(=O)NN=C1CCC(c2ccccc2)CC1` (stereo not drawn) gave CendR NRP1 mod -10, PKA-R1A activ -8, VLA-4 inh 10, ATG4B inhibitor -9 and PKA-R2B activ 1.
c1ccc2c(c1)nnn1c3ccccc3nc21 was read as VLA-4 inh 30.
Cc1cc(C)c[n+](-c2[nH]c(=O)sc2/C=N/NC([S-])=Nc2ccccc2)c1 was read as CendR NRP1 mod 47*, PKA-R1A activ 3, VLA-4 inh 10, ATG4B inhibitor -2 and PKA-R2B activ -1.
`C[C@H](CO)N1C[C@H](C)[C@@H](CN(C)C(=O)Nc2ccc(C(F)(F)F)cc2)Oc2ccc(NC(=O)Nc3ccc(C(F)(F)F)cc3)cc2C1=O` gave CendR NRP1 mod -4, PKA-R1A activ -5, VLA-4 inh 8, ATG4B inhibitor -8 and PKA-R2B activ -13.
`COc1ccc(Nc2cc(C)c3ccc(O)cc3n2)cc1` gave CendR NRP1 mod 8, PKA-R1A activ 1, VLA-4 inh 23, ATG4B inhibitor 1 and PKA-R2B activ 0.
CC(C)(C)c1cc(C(c2cccnc2)N2CCN(CCO)CC2)cc(C(C)(C)C)c1O (stereo not drawn) was read as CendR NRP1 mod 16, PKA-R1A activ 4, VLA-4 inh 50*, ATG4B inhibitor -8 and PKA-R2B activ -3.
Screening CC(C)N(CCCNC(=O)Cn1ncc2c([nH]c3ccccc32)c1=O)Cc1ccccc1 returned CendR NRP1 mod 26*, PKA-R1A activ -6, VLA-4 inh 22, ATG4B inhibitor -1 and PKA-R2B activ 3.
For COc1ccc(CN2C(=O)CCC2(C)c2nnnn2-c2c(C)cccc2C)cc1 (stereo not drawn) the results were CendR NRP1 mod 23*.
Screening O=[N+]([O-])c1ccc(Sc2cccc[n+]2[O-])c2nonc12 returned CendR NRP1 mod 34*, PKA-R1A activ 4, ATG4B inhibitor -7 and PKA-R2B activ 10.
`COc1ccc(Cc2c(-c3cccc(Cl)c3)nc3ccc(Cl)cn23)c(C)c1` gave CendR NRP1 mod -40.
Screening CC1=C(C(=O)N2CCOCC2)CC(CC(=O)NCCCN(C)C)C(=O)N1CCCN1CCCC1=O (stereo not drawn) returned CendR NRP1 mod 2.
`COc1ccc(S(=O)(=O)N2CCN(Cc3cccc(F)c3)CC2)cc1` gave CendR NRP1 mod 7, PKA-R1A activ 0, VLA-4 inh -2, ATG4B inhibitor -2 and PKA-R2B activ 0.
`Cc1cc(Br)cn2c(Cc3ccsc3)c(C3CCCCC3)nc12` gave CendR NRP1 mod 35*.
For COc1ccc(S(=O)(=O)N2CCC[C@H]2C(=O)N2CCC[C@H]2C(=O)N(C)Cc2ccccc2)cc1C the results were CendR NRP1 mod -5.
For Cc1sc2nc(SCC(=O)N(CCO)CCO)n(C3CCCCC3)c(=O)c2c1C the results were CendR NRP1 mod 24*, PKA-R1A activ -9, VLA-4 inh 7, ATG4B inhibitor -6 and PKA-R2B activ 2.
For Nc1c(C(=O)O)ccc2c1C(=O)c1ccccc1C2=O the results were CendR NRP1 mod 5, PKA-R1A activ -13, VLA-4 inh -4, ATG4B inhibitor 1 and PKA-R2B activ -9.
`NC(=O)c1cccc(-c2coc3c(C(=O)NCc4ccccc4)cccc23)c1` gave CendR NRP1 mod -10.
`Cc1cc(NC(=O)CSc2nc3ccccc3c(=O)n2Cc2ccccc2)no1` gave CendR NRP1 mod 8, PKA-R1A activ -9, VLA-4 inh 15, ATG4B inhibitor -7 and PKA-R2B activ -7.
`COCCNC(=S)NN(c1ccccc1)c1ccccc1` gave CendR NRP1 mod 10, PKA-R1A activ 5, VLA-4 inh -7, ATG4B inhibitor -3 and PKA-R2B activ -3.

Compound activity as filed in PubChem.
